The full list was thinned out, with hits kept by preference.
NPR1 antag – blocks ANP-stimulated signaling of human Npr1 receptor. P16066. HEK293 hNpr1 GloSensor cGMP, ANP-stimulated luminescence. Potency, µM (doses to about 46.3 µM), hits mostly inhibitors. hit rate 1.6% among 76,000. AID 1347048; further: nearly all actives have a fitted effect of over 60% in size
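HEK293 cells stably expressing human Npr1 and cGMP GloSensor pGS-40F, loaded 2 h with 2% GloSensor reagent, given compound 30 min at room temperature. Luminescence read before and 20 min after 0.1 nM hNppA.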
GPT2 inhibitor – blocks human glutamate pyruvate transaminase 2 | Recombinant GPT2, coupled pyruvate oxidase/HRP Amplex Red fluorescence | Potency, µM (top dose mostly 57.7 µM), hits mostly inhibitors | hit rate 0.25% among 100,000 | AID 1671188; active means well fitted inhibition curve with a large enough effect; inconclusive means small, poorly fitted or top-dose-only effect; further: nearly all actives have a fitted effect of over 60% in size
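Fluorescence of coupled pyruvate oxidase/HRP/Amplex Red system (50uM Amplex, 30 min, dark) reports pyruvate formed by GPT2. Enzyme reaction: 10ng/uL GPT2, 2mM L-alanine, 250uM a-KG, 30 min room temperature, pH 7.5; 50uM AOA control.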
Npr1 antag conf – hNpr1 antagonism, confirmation assay | shares compounds with NPR1 antag | HEK293 hNpr1 cGMP GloSensor luminescence, ANP-stimulated | Potency, µM (highest dose often 57.6 µM), most hits filed as inhibitors | hit rate 76% among 1,400; further: nearly all actives have a fitted effect of over 70% in size
Npr2 selectivity – antagonizes human Npr2, subtype selectivity check; HEK293 hNpr2 GloSensor cGMP luminescence, CNP-stimulated; Potency, µM (titrated, usually from 57.6 µM), most hits filed as inhibitors; shares compounds with NPR1 antag; hit rate 67% among 1,400; further: nearly all actives have a fitted effect of over 70% in size
FLuc counter – counter-screen for Npr1 antagonists: firefly luciferase inhibitors | shares compounds with NPR1 antag | purified FLuc enzyme, luminescence, Km substrate | Potency, µM (series often up to 57.6 µM), hits mostly inhibitors | hit rate 0.7% among 1,400; active means well fitted inhibition curve with a large enough effect; inconclusive means small, poorly fitted or top-dose-only effect
Target sequence (P08659 whole entry, looked up): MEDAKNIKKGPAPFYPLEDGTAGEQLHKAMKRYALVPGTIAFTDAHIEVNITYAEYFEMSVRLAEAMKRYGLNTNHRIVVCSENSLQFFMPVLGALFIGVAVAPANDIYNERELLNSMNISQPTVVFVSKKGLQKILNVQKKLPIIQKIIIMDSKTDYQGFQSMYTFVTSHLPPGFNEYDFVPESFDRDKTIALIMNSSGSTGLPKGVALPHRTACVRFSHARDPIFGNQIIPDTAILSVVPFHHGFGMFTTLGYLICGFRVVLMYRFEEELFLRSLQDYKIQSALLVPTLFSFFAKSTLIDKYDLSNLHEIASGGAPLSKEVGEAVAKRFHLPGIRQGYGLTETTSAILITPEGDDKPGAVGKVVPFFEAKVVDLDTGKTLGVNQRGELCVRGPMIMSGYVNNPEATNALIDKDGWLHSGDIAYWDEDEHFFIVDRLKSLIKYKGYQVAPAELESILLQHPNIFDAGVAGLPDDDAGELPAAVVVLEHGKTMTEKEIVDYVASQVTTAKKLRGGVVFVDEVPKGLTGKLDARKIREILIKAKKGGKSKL
GloSensor ctrl – counter-screen for Npr1 antagonists: GloSensor control cell line | shares compounds with NPR1 antag | AID 1347051 | Potency, µM (doses to about 57.6 µM), usual class: inhibitors | HEK293 GloSensor cGMP, SNP-stimulated, luminescence | hit rate 69% among 1,400; further: nearly all actives have a fitted effect of over 70% in size
Hits are given with their value; . = inactive; ? = inconclusive; / = no result given; [ ] = another dose, or the depositor's remark. Unless noted, the call rests on the fitted dose curve.

SMILES	NPR1 antag	GPT2 inhibitor	others
COc1cc(F)ccc1-c1ccc2c(n1)c(=O)ncn2CC1CC1	.	.
CC(C)C(=O)N1CCCC(c2nn(C)c(=O)n2C(C)C)C1 (stereo not drawn)	.	.
O=C(Nc1ccc(Cl)cc1)c1nc2c(o1)CCN(Cc1cccc(O)c1)CC2	2µM	.
Cc1ccc(S(=O)(=O)N2CCCC(Cn3c(C)nc4cccnc43)C2)cc1 (stereo not drawn)	.	.
COc1ccc(N2CCN(C(=O)Nc3nc(C)ns3)CC2(C)C)cc1	7.9µM	.	Npr1 antag conf=12µM;Npr2 selectivity=15µM;FLuc counter=.;GloSensor ctrl=8.6µM
COc1cccc(NC(=O)Cn2c(N3CCC(C)CC3)nc(C)cc2=O)c1	?	.
CN(Cc1cccc(C(=O)Nc2cccc(C#N)c2)c1)CC1COCCO1 (stereo not drawn)	?	.	Npr1 antag conf=?;Npr2 selectivity=?;FLuc counter=.;GloSensor ctrl=.
COc1ccc(C(=O)N2CCN(C(=O)c3nnn4c3COC(c3ccc(Cl)cc3)C4)CC2)c(C)c1 (stereo not drawn)	10µM	.	Npr1 antag conf=19µM;Npr2 selectivity=19µM;FLuc counter=.;GloSensor ctrl=14µM
COc1c(C)cccc1C(=O)N1CCOC(c2ccc(Cl)c(Cl)c2)C1 (stereo not drawn)	10µM	.	Npr1 antag conf=17.2µM;Npr2 selectivity=19.3µM;FLuc counter=.;GloSensor ctrl=15.3µM
CCc1nc2c(c(-c3ccc(Cl)cc3)n1)CN(Cc1ccccc1)CC2	.	.
O=C(NCC1CC1)c1ccc2nnc(-c3cc[nH]c3)n2c1	/	.
COCCN1C(=O)CO[C@H]2CN(CCCc3ccccc3)C[C@H]21	14µM	.	Npr1 antag conf=16µM;Npr2 selectivity=20µM;FLuc counter=.;GloSensor ctrl=13µM
Cn1ccnc1C(=O)N1CCCC1c1nc(CCOCC2CCCC2)no1 (stereo not drawn)	.	.
Cc1ccc(CN2CCc3nc(C(=O)Nc4cccnc4)oc3CC2)cc1	?	.
Cc1ccc(-c2cc3c(=O)n(CCNC(=O)c4nn(C)c5ccccc45)ccn3n2)cc1C	.	.
Cc1ccc(CN2C(=O)OC(c3cccc(NC(=O)c4ccc(C)cc4)c3)C2C(=O)NCC(C)C)cc1 (stereo not drawn)	?	.
O=C(NCc1ccco1)Nc1cccc(-c2ccc(N3CCCC3)nn2)c1	.	?
Cc1ccc2oc(CN3CCCn4nc(C(O)CN(C)C)cc4C3)c(C)c2c1 (stereo not drawn)	.	.[11.5 µM]
COc1cccc(-c2noc(CC3CCN(C(=O)c4ccc(C(C)C)cc4)CC3)n2)c1	10µM	.	Npr1 antag conf=13.7µM;Npr2 selectivity=17.2µM;FLuc counter=.;GloSensor ctrl=13.7µM
COc1cccc(-c2cc(C3CCN(C(=O)c4ccc(Br)cc4)CC3)[nH]n2)c1	?	.	Npr1 antag conf=27.3µM;Npr2 selectivity=?;FLuc counter=.;GloSensor ctrl=?
COc1ccc(NC(=O)Cc2c[nH]c3ncc(-c4ccccc4)cc23)cc1	.	.
Cc1ccc(CC2CCOC3(CCN(C(=O)c4cccs4)CC3)C2)cc1 (stereo not drawn)	?	.
O=C(c1ccccc1Cl)N1CCN(c2nccc(Nc3ccccc3Cl)n2)CC1	/	.
O=C(NCc1cccc(F)c1)c1nc2c(o1)CCN(Cc1cccc(Cl)c1)CC2	?	.
CCc1ccc(C(=O)N2CCC(Cc3nc(C(C)C)no3)CC2)cc1	16µM	.	Npr1 antag conf=27µM;Npr2 selectivity=?;FLuc counter=.;GloSensor ctrl=24µM
SMILES	NPR1 antag	GPT2 inhibitor	others
COc1ccccc1-c1cccc(C(=O)O)c1	/	.
COc1cccc(N2CCN(C(=O)c3cc4n(n3)CC(c3ccc(Cl)cc3)OC4)CC2)c1 (stereo not drawn)	16µM	.	Npr1 antag conf=27µM;Npr2 selectivity=?;FLuc counter=.;GloSensor ctrl=?
O=C(N1CCCN(c2cc(-c3ccc(Cl)cc3)[nH]n2)CC1)C1(c2ccccc2)CC1	?	?	Npr1 antag conf=19µM;Npr2 selectivity=19µM;FLuc counter=.;GloSensor ctrl=17µM
COCc1nc(-c2ccc(OC3CN(C(=O)Cc4ccccc4)C3)cc2)no1	.	.
COc1ccc(-c2noc(CC3CCN(C(=O)c4ccc(OC)nc4)CC3)n2)cc1	7.08µM	.	Npr1 antag conf=5.44µM;Npr2 selectivity=6.11µM;FLuc counter=.;GloSensor ctrl=5.44µM
Cc1cc(=O)n(CC(=O)Nc2cccc(Cl)c2)c(N2CCc3ccccc3C2)n1	20µM	.	Npr1 antag conf=.;Npr2 selectivity=.;FLuc counter=.;GloSensor ctrl=?
CC1=NS(=O)(=O)N(Cc2ccccc2)C=C1C(=O)OCc1noc(C2CCCC2)n1	.	.
C=CCN1C[C@@H]2C[C@@H](C(=O)NC)N(C(=O)Cc3ccccc3)c3cccc(c32)C1=O	/	.
Cc1cc(CNC(=O)c2ccc(S(=O)(=O)NCC(F)F)cc2)on1	.	.
CC(=O)NCC(=O)N1CCC(n2cc(-c3nc(-c4ccccc4)no3)nn2)CC1	.	.
O=C1CC(c2ccccc2)N(C(=O)CNC(=O)C2(c3ccccc3)CC2)CCCCCN1 (stereo not drawn)	.	.
COc1cccc(C(=O)N2CCCN(c3cc(-c4ccc(C)c(C)c4)[nH]n3)CC2)c1OC	10µM	.	Npr1 antag conf=24µM;Npr2 selectivity=22µM;FLuc counter=.;GloSensor ctrl=24µM
O=C(Nc1ccccc1)c1nc2c(o1)CCN(Cc1cccs1)CC2	7.9µM	.
COc1ccccc1NC(=O)Nc1cccc(-c2ccc(N3CCCCC3)nn2)c1	?	.
O=C(NC[C@@H]1CCCN1)c1ccc(S(=O)(=O)NCc2ncc[nH]2)cc1	.	.
COc1ccc(C2Cn3nnc(C(=O)N4CCN(C(=O)c5cccs5)CC4)c3CO2)cc1 (stereo not drawn)	.	.
COc1ccc(C2Cn3nnc(C(=O)N4CCN(C(=O)Cc5cccc(F)c5)CC4)c3CO2)cc1 (stereo not drawn)	?	.	Npr1 antag conf=22µM;Npr2 selectivity=24µM;FLuc counter=.;GloSensor ctrl=19µM
COc1ccc(C2Cn3nnc(-c4noc(C5CCCCC5)n4)c3CO2)cc1 (stereo not drawn)	.	.	Npr1 antag conf=?;Npr2 selectivity=?;FLuc counter=.;GloSensor ctrl=.
COc1cccc(N2CCN(c3nc(C(=O)NCc4ccco4)cs3)CC2)c1	.	.
COc1cccc(-c2noc(CC3CCN(C(=O)c4ccc(F)c(F)c4)CC3)n2)c1	6.31µM	.	Npr1 antag conf=4.85µM;Npr2 selectivity=9.68µM;FLuc counter=.;GloSensor ctrl=6.11µM
COC[C@@H]1CN(Cc2ccc3[nH]ccc3c2)C[C@H]1c1nc(C)no1	.	.
CCOc1ccc(C(=O)N2CCC(Cc3nc(-c4ccc(F)cc4)no3)CC2)cc1OCC	3.98µM	.	Npr1 antag conf=3.85µM;Npr2 selectivity=6.11µM;FLuc counter=.;GloSensor ctrl=4.85µM
CCNC(=O)C1CCc2ncc(-c3ccsc3)n2C1 (stereo not drawn)	.	.
N#Cc1ccc([S+](=O)([O-])N2CCC3(CC2)OCCN(CC2CC2)C3=O)cc1	18µM	.	Npr1 antag conf=31µM;Npr2 selectivity=?;FLuc counter=.;GloSensor ctrl=28µM
COc1cc([C@H]2Oc3cc([C@H]4Oc5cc(O)cc(O)c5C(=O)[C@@H]4O)ccc3O[C@@H]2CO)ccc1O	/	.
SMILES	NPR1 antag	GPT2 inhibitor	others
COc1ccc(CC(=O)N2CCN(C(=O)c3nc4cccnc4n(-c4ccccc4OC)c3=O)CC2)cc1	/	.
COc1ccc(C2Cn3nnc(C(=O)N4CCN(C(=O)Cc5ccccc5C)CC4)c3CO2)cc1 (stereo not drawn)	?	.	Npr1 antag conf=22µM;Npr2 selectivity=22µM;FLuc counter=.;GloSensor ctrl=24µM
CC(=O)Nc1cccc(C(=O)N2CCC(n3cc(-c4nc(C(C)C)no4)nn3)CC2)c1	.	.
CCC(=O)N1CCc2c(C(=O)NCc3cc(C)ccc3C)cccc21	.	.
CC(=O)N1CCN(c2cc(-c3noc([C@@H]4CCCN4Cc4ccc(N(C)C)cc4)n3)ccn2)CC1	.	.
O=C(NCc1cc(F)cc(F)c1)C1CCN(C(=O)N2CC3CC(C2)[C@H]2CCCC(=O)N2C3)CC1 (stereo partly drawn)	.	.
COc1cccc([S+](=O)([O-])N2CCC3(CC(C)=NO3)C2)c1 (stereo not drawn)	.	.
COCc1nc(-c2ccc(OC3CN(C(=O)NC(C)C)C3)cc2)no1	13µM	.	Npr1 antag conf=24µM;Npr2 selectivity=24µM;FLuc counter=.;GloSensor ctrl=24µM
Cc1cc(C)cc(-n2ncc3c2CCCC3NC(=O)CCn2nnnc2C)c1 (stereo not drawn)	.	.
